# Compounds without any hit were thinned out: in the full panel of roughly 79,000, 15% have a hit. A number with no mark means an inactive call. Active and inactive are the calls of the source. No stated cut-off is given here; in the data, active means growth inhibition above about 70%; inactive means the rest.
# Test: NCI Yeast Anticancer Drug Screen. Data for the CLN2oe strain (AID 163);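 further: 0% = growth of vehicle-only control cultures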
# Details: S. cerevisiae CLN2oe strain, active compounds read high
# Procedure: Growth inhibition of yeast strains with defined genetic alterations is measured as a screen for potential anti-cancer activity. Selected strains with alterations in DNA damage repair or cell cycle control were exposed to compounds and growth inhibition was measured relative to vehicle treated controls. The strain used in this assay is CLN2oe
SMILES,growth inhibition (at 1.2 µM) [%],growth inhibition (at 3.7 µM) [%],growth inhibition (at 11.0 µM),growth inhibition (at 33.0 µM),growth inhibition (at 100.0 µM)
Oc1ccc(Br)cc1C=NC1CCCCC1,-3,1,12%,39%,98% (active)
Cc1cc(OCc2ccccc2)ccc1[N+](=O)[O-],9,23,11%,32%,71% (active)
OC(CN1CCCCC1)c1cc(Cl)c(Cl)c(Cl)c1 (stereo not given),7,8,32%,47%,57%
CC(=O)Oc1ccc(C(=O)c2ccccc2)c(O)c1,-7,-9,-10%,12%,96% (active)
O=C1C=CC(=O)N1c1ccc(N2C(=O)C=CC2=O)cc1,35,59,99% (active),99% (active),99% (active)
O=C1C(Cl)=C(Cl)C(Cl)(Cl)C(Cl)C1(Cl)Cl (stereo not given),15,38,54%,99% (active),99% (active)
O=C(NCCCCCN1CCC2(CCCCC2)CC1)C(C1CCCCC1)C1CCCCC1,-4,4,78% (active),99% (active),99% (active)
COc1cc(N)ccc1Nc1c2ccccc2nc2ccccc12,29,11,6%,29%,81% (active)

# From PubChem BioAssay (NCI)
